Here are results for 36 molecules from ChEMBL document CHEMBL3988442, “University of Dundee, Small-Polar-MMV Screening Library” (2021).

Among all 38,000 compounds or so, about 1,200 (3.2%) showed an effect of 50% or more. The median lay at about -58%. The sample as a whole holds a higher share of strong results than the screen did.

This assay deals with Plasmodium falciparum. The assay can be described thus: Calibr Malaria Delayed Death Assay SOP. Type of assay: functional, organism-based. On the set-up: scale not given: in the data most compounds retested in dose-response had high values. Particulars: concentration 4.99e-06 (unit not given; other assays of the set use mol/L).
`Cn1cnnc1CNC(=O)C1CCCN(Cc2cccc(F)c2)C1` (stereo unspecified): the “Percent Effect” value is listed as -147.7%.

`O=C(c1cc(C2CC2)[nH]n1)N1CCN(Cc2ccccc2)CC1`: the “Percent Effect” value is listed as -79.8%.

On to `O=C1CCCN1c1cccc(CNCc2cc(F)ccc2F)c1`, for which the “Percent Effect” value is reported as -68.04%.

As for `Fc1cccc(CN2CCN(Cc3cscn3)CC2)c1`, the “Percent Effect” value was -54.95%.

Turning to `COc1c(C)cnc(CN(C)C2CCOC3(CCOCC3)C2)c1C` (stereo unspecified), the “Percent Effect” value is -5.784%.

On to `CN1CCCCc2c1nc1c(c2N)CCC1.O=C(O)c1cc([N+](=O)[O-])ccc1Cl`, for which the “Percent Effect” value is 64.96%.

As to `CC(=O)N1CCC(=O)N(C2CCCC2)Cc2ccccc21`, the “Percent Effect” value is reported as -73.21%.

For `Cc1cccc(-c2nc(N)nc3c2CN(C(=O)C2CCCC2)C3C)c1` (stereo unspecified), the “Percent Effect” value is given as 35.57%.

For `O=C(c1ccoc1)N1CC[C@H]2C[C@@H](c3ccncn3)O[C@@H]2C1`, the “Percent Effect” value was -72.56%.

For the molecule `CCn1cc(CN2CCN(Cc3cc(C)cc(C)c3)C(=O)C2)cc1C#N`, the “Percent Effect” value is 66.78%.

For the molecule `O=C(NCC1CC1)[C@@H]1CC[C@@H]2[C@@H](CCN2Cc2ccc(F)c(F)c2)O1.O=C(O)C(F)(F)F`, the “Percent Effect” value is listed as -53.52%.

In the case of `CCN(CC)C(CNCc1ccc(O)cc1)c1ccco1` (stereo unspecified), the “Percent Effect” value was 37.38%.

Regarding `CNS(=O)(=O)c1cccc(C(C)NCc2cccc(O)c2)c1` (stereo unspecified), the “Percent Effect” value is given as 1.026%.

Take `CCN1CCN(c2ccc(F)cc2C(C)NCc2ccccn2)CC1` (stereo unspecified): the “Percent Effect” value came out at 85.11%.

As for `O=C(NCCc1ccncc1)c1ccc(S(=O)(=O)NC2CCC2)cc1`, the “Percent Effect” value is recorded as -25%.

Take `Cc1ccc(-n2cc(CN3CCOCC(CN(C)C)C3)cn2)cc1C` (stereo unspecified): the “Percent Effect” value was found to be 38.47%.

As for `CN(Cc1cccc(C#N)c1)c1ncc(C(N)=O)cc1Cl`, the “Percent Effect” value is recorded as -70.4%.

As to `Cc1nn(CC(=O)N2CCC3(CN(C)C(=O)O3)C2)c(=O)c2ccccc12` (stereo unspecified), the “Percent Effect” value is reported as -0.9093%.

On to `Cc1ccc(OCC(=O)NC2CCN(S(C)(=O)=O)CC2)cc1`, for which the “Percent Effect” value was -121.3%.

Turning to `CC(C)CN1C(=O)CC[C@]12CC[C@@H](NC(=O)NCc1cccnc1)CC2.O=C(O)C(F)(F)F`, the “Percent Effect” value is -179.5%.

As for `CC(C)NC(=O)CCN1CCCC1c1cccc2c1OCCO2` (stereo unspecified), the “Percent Effect” value is given as 52.1%.

With `C[C@H](NC(=O)OC(C)(C)C)c1nnc(S(=O)(=O)Cc2cccc(F)c2)o1`, the “Percent Effect” value was -198.9%.

Turning to `COc1c(C)cnc(CN2CCn3c(nnc3C3CC3)C2)c1C`, the “Percent Effect” value is -38.06%.

`Cc1cnn(CC2CCCN2Cc2nc3ccccc3nc2C)c1` (stereo unspecified): the “Percent Effect” value is recorded as -94.42%.

Consider `c1cncc(CN2CCCC3(COCCN(c4cncnc4)C3)C2)c1` (stereo unspecified), for which the “Percent Effect” value was determined as -38.46%.

Turning to `CCN1CC2(CC1=O)CN(C(=O)c1ccco1)CCN(C(=O)C(C)C)C2` (stereo unspecified), the “Percent Effect” value is -62.73%.

As for `O=C(O)C(F)(F)F.O=C(O)[C@]12CCCN(Cc3ccsc3)C[C@H]1CN(c1ncccn1)C2`, the “Percent Effect” value is given as -238.9%.

With `COc1cccc(N2CCN(Cc3ccc4ccn(C)c4c3)CC2=O)c1`, the “Percent Effect” value is reported as -24.12%.

With `CC(O)c1cccc(-n2c(CCC(=O)O)nc3ccccc32)c1` (stereo unspecified), the “Percent Effect” value is -169.3%.

As for `CCN1CCCC(O)(CN(C)Cc2ccc(C)o2)C1` (stereo unspecified), the “Percent Effect” value is given as 18.1%.

Turning to `CCC(N)C(=O)N1CCC(OCc2ccc(Cl)c(Cl)c2)CC1.Cl` (stereo unspecified), the “Percent Effect” value is 65.86%.

`Nc1nc(CC(=O)N2CCCC(CCc3cccc(F)c3)C2)cc(=O)[nH]1` (stereo unspecified): the “Percent Effect” value is recorded as -43.06%.

In the case of `CC(C)Nc1nc(-c2ccccc2)nc2c1CCN(C(=O)C1CC1)CC2.O=C(O)C(F)(F)F`, the “Percent Effect” value is 24.24%.

As for `Cc1noc(C)c1CN1CCCCC1CCc1ccc(O)cc1` (stereo unspecified), the “Percent Effect” value is 50.08%.

Regarding `CO[C@H]1CNC[C@@H]1NC(=O)c1cc(C)nc2c(C)cc(C)cc12`, the “Percent Effect” value was found to be 73.93%.

For `CN1CC(NC(=O)Nc2cnn(-c3ccccc3Cl)c2)CCC1=O` (stereo unspecified), the “Percent Effect” value is given as -125.7%.
